# Results filed as inconclusive are left out. Entries that show only a call come without a potency. Active and inactive are the calls of the source. Unless noted, calls follow the shape of the dose curve; as a rule, active = well fitted cell-killing curve with a large enough effect in the repeat runs (not every such curve was filed as active); inconclusive = weak or mixed curves, or effect the other way; inactive = no such curve, though single readings can be large or run the other way.
# Molecular target: Bile acid receptor (Homo sapiens) (UniProt Q96RI1)
# Sequence (Q96RI1 whole entry, looked up): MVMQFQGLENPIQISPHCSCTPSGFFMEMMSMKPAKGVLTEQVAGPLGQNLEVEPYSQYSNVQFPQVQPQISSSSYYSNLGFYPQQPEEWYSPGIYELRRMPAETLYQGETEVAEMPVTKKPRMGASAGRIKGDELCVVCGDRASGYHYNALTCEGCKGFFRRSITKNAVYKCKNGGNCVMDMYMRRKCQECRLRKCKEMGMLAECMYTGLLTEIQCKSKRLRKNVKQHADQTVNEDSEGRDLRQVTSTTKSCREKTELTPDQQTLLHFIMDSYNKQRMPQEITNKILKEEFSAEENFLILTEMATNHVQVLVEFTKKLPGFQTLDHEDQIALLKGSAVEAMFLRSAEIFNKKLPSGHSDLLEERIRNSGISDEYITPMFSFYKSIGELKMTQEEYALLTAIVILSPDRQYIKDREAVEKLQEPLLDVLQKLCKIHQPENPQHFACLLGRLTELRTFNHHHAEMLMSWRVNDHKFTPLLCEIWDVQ
# Assay: qHTS assay to identify small molecule agonists of the farnesoid-X-receptor (FXR) signaling pathway (AID 743220; active = well fitted activation curve with a large enough effect in the signal ratio in the repeat runs, not every such curve was filed as active; the % refers to the signal ratio)
# Conditions: HEK293T FXR-UAS-bla, beta-lactamase FRET ratio, 16 h; series mostly up to 62.6 µM
# Method in brief: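 FXR-UAS-bla HEK 293T cells carrying a UAS-driven beta-lactamase reporter were plated for 5 h at 37C/5% CO2, then exposed to DMSO-dissolved Tox21 10K compounds for 16 h at 37C. A LiveBLAzer B/G FRET substrate was loaded for 2 h at room temperature before fluorescence reading.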
row,Structure (SMILES),outcome
1,CC(C)c1ccc2c(C(C)C)cc(C(C)C)c(S(=O)(=O)O)c2c1,inactive
2,OCCC1CCCCN1 (stereo unspecified),inactive
3,CC(C)CC=O,inactive
4,CCCCCCCCCO,inactive
5,FC(F)(F)C(F)(F)C(F)(F)C(F)(F)C(F)(F)C(F)(F)CCI,inactive
6,CN1CCC(=C2c3ccccc3C=Cc3ccccc32)CC1,inactive
7,C#CCOC(=O)[C@@H](C)Oc1ccc(Oc2ncc(Cl)cc2F)cc1,inactive
8,O=C(Nc1ccccc1)OCC(CN1CCCCC1)OC(=O)Nc1ccccc1 (stereo unspecified),inactive
9,CCOC(=O)C1=NN(c2ccccc2)C(=O)C1,inactive
10,CCCCCCOC(=O)CCC,inactive
11,O=C(O)Cc1sc(-c2ccccc2)nc1-c1ccc(Cl)cc1,inactive
12,CN(C(=O)CCCOc1ccc2[nH]c(=O)ccc2c1)C1CCCCC1,inactive
13,Cc1ccc2c(ccc3ccccc32)c1,inactive
14,CCCCOC(=O)/C=C\C(=O)OCCCC,inactive
15,CN(C)CCCNCCCN,inactive
16,N#Cc1c(F)cccc1F,inactive

# Test system: not listed separately
# Assay: qHTS assay to identify small molecule antagonists of the farnesoid-X-receptor (FXR) signaling pathway - cell viability counter screen (AID 743221); also: nearly all actives have a fitted effect of over 50% in size
# Conditions: FXR-bla HEK293T viability, CellTiter-Glo luminescence, 16 h; series mostly up to 62.6 µM
# Method in brief: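 In GeneBLAzer FXR-UAS-bla HEK 293T cells stimulated with 50 uM chenodeoxycholic acid (final), compounds acted for 16 h at 37 C. Viability was assessed afterwards by CellTiter-Glo luminescence.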
row,Structure (SMILES),Potency
1,CC(C)c1ccc2c(C(C)C)cc(C(C)C)c(S(=O)(=O)O)c2c1,inactive
2,Cc1cc(C)c(S(=O)(=O)O)cc1N=Nc1cc(S(=O)(=O)O)c2ccccc2c1O,inactive
3,CC1(C)CCC(C)(C)c2cc(NC(=O)c3ccc(C(=O)O)cc3)ccc21,inactive
4,CC/C(=C\C(=N/O)C(N)=O)C(C)[N+](=O)[O-] (stereo unspecified),inactive
5,CC(=O)N(O)CCCCCNC(=O)CCC(=O)N(O)CCCCCNC(=O)CCC(=O)N(O)CCCCCN,inactive
6,Cl/C(=C\n1cncn1)c1ccc(Cl)cc1Cl,inactive
7,CC(C)CC=O,inactive
8,CCCCCCCCCO,inactive
9,CN(C)CCCOc1nn(Cc2ccccc2)c2ccccc12,inactive
10,FC(F)(F)C(F)(F)C(F)(F)C(F)(F)C(F)(F)C(F)(F)CCI,inactive
11,CN1CCC(=C2c3ccccc3C=Cc3ccccc32)CC1,inactive
12,O=C(Cl)c1c(Cl)cccc1Cl,inactive
13,CC(=O)CC(=O)c1ccccc1,inactive
14,CC(=O)O[C@@H]1C(=O)O[C@@H]2[C@H]1OC(=O)[C@@H]2OC(C)=O,inactive
15,CC1=CCC(C(C)C)C=C1 (stereo unspecified),inactive
16,C#CCOC(=O)[C@@H](C)Oc1ccc(Oc2ncc(Cl)cc2F)cc1,inactive
17,O=C(Nc1ccccc1)OCC(CN1CCCCC1)OC(=O)Nc1ccccc1 (stereo unspecified),inactive
18,CCOC(=O)C1=NN(c2ccccc2)C(=O)C1,inactive
19,CCCCCCOC(=O)CCC,inactive

row,Structure (SMILES),Potency
1,CCCCCc1ccc(N)cc1,inactive
2,CN1CCN(C2=Nc3ccccc3Sc3ccc(Cl)cc32)CC1,inactive
3,O=C(CCN1CCN2CCCC2C1)N1c2ccccc2Sc2ccc(Cl)cc21 (stereo unspecified),inactive
4,CCN(CC)CCc1nc(-c2ccccc2)no1,inactive
5,COCCO,inactive
6,CCCCCOC(=O)COc1cc(N2C(=O)C3=C(CCCC3)C2=O)c(F)cc1Cl,inactive
7,Nc1ccc(C(=O)Nc2ccccc2N)cc1,inactive
8,O=C(O)Cc1sc(-c2ccccc2)nc1-c1ccc(Cl)cc1,inactive
9,C[C@H](CCC(=O)O)[C@H]1CC[C@H]2[C@@H]3[C@H](O)C[C@@H]4C[C@H](O)CC[C@]4(C)[C@H]3CC[C@]12C,inactive
10,CN(C(=O)CCCOc1ccc2[nH]c(=O)ccc2c1)C1CCCCC1,inactive
11,CN(c1nccc(=O)[nH]1)C1CCN(c2nc3ccccc3n2Cc2ccc(F)cc2)CC1,inactive
12,CC(C)CCCCCCOC(=O)c1ccc(C(=O)OCCCCCCC(C)C)c(C(=O)OCCCCCCC(C)C)c1,inactive
13,Cc1ccc2c(ccc3ccccc32)c1,inactive
14,CCCCOC(=O)/C=C\C(=O)OCCCC,inactive
15,CN(C)CCCNCCCN,inactive
16,OC(CCN1CCCCC1)(c1ccccc1)C1CCCCC1 (stereo unspecified),inactive
17,CC(=O)[C@@]1(O)CC[C@H]2[C@@H]3C[C@H](C)C4=CC(=O)CC[C@]4(C)[C@H]3CC[C@@]21C,inactive
18,CC(C)(C)C(=O)OCOP(=O)(COCCn1cnc2c(N)ncnc21)OCOC(=O)C(C)(C)C,inactive
19,N#Cc1c(F)cccc1F,inactive

# Molecular target: Vitamin D3 receptor (Homo sapiens) (UniProt P11473)
# Sequence (P11473 whole entry, looked up): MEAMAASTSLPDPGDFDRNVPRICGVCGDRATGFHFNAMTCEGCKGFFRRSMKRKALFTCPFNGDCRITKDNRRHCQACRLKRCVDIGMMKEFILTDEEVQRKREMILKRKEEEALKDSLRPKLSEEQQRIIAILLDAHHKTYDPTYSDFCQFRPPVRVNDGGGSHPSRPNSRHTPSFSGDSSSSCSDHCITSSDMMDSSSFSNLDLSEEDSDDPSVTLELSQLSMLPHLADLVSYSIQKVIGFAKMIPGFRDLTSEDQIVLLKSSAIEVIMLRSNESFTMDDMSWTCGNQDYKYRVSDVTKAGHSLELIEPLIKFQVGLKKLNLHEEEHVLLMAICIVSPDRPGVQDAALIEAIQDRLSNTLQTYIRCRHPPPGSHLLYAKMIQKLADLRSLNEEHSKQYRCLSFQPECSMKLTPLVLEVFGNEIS
# Assay: qHTS assay to identify small molecule agonists of the vitamin D receptor (VDR) signaling pathway (AID 743222; calls by dose curve)
# Conditions: HEK293T VDR-UAS-bla, beta-lactamase FRET ratio, 16 h; series mostly up to 63.5 µM
# Method in brief: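 Following 4 h attachment at 37C, VDR-bla cells (2,000 per well) received DMSO-dissolved compounds or controls. After 16 h incubation, LiveBLAzer B/G FRET substrate was added and fluorescence read 2 h later at room temperature.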
row,Structure (SMILES),outcome
1,Cc1cc(C)c(S(=O)(=O)O)cc1N=Nc1cc(S(=O)(=O)O)c2ccccc2c1O,inactive
2,CC1(C)CCC(C)(C)c2cc(NC(=O)c3ccc(C(=O)O)cc3)ccc21,inactive
3,CC/C(=C\C(=N/O)C(N)=O)C(C)[N+](=O)[O-] (stereo unspecified),inactive
4,CC(=O)N(O)CCCCCNC(=O)CCC(=O)N(O)CCCCCNC(=O)CCC(=O)N(O)CCCCCN,inactive
5,CC(C)CC=O,inactive
6,CCCCCCCCCO,inactive
7,FC(F)(F)C(F)(F)C(F)(F)C(F)(F)C(F)(F)C(F)(F)CCI,inactive
8,O=C(Cl)c1c(Cl)cccc1Cl,inactive
9,CC(=O)CC(=O)c1ccccc1,inactive
10,C#CCOC(=O)[C@@H](C)Oc1ccc(Oc2ncc(Cl)cc2F)cc1,inactive
11,O=C(Nc1ccccc1)OCC(CN1CCCCC1)OC(=O)Nc1ccccc1 (stereo unspecified),inactive
12,CCOC(=O)C1=NN(c2ccccc2)C(=O)C1,inactive
13,CCCCCCOC(=O)CCC,inactive
14,O=C(CCN1CCN2CCCC2C1)N1c2ccccc2Sc2ccc(Cl)cc21 (stereo unspecified),inactive
15,COCCO,inactive
16,CN(C(=O)CCCOc1ccc2[nH]c(=O)ccc2c1)C1CCCCC1,inactive
17,CN(c1nccc(=O)[nH]1)C1CCN(c2nc3ccccc3n2Cc2ccc(F)cc2)CC1,inactive
18,CC(C)CCCCCCOC(=O)c1ccc(C(=O)OCCCCCCC(C)C)c(C(=O)OCCCCCCC(C)C)c1,inactive
19,Cc1ccc2c(ccc3ccccc32)c1,inactive
20,CCCCOC(=O)/C=C\C(=O)OCCCC,inactive
21,CN(C)CCCNCCCN,inactive
22,CC(=O)[C@@]1(O)CC[C@H]2[C@@H]3C[C@H](C)C4=CC(=O)CC[C@]4(C)[C@H]3CC[C@@]21C,inactive

# Reference: PubChem BioAssay (Tox21)
